Assay results: PubChem BioAssay AID588342 (National Center for Advancing Translational Sciences (NCATS), 2011)
Among all 360,000 compounds or so, about 25,000 (6.9%) were called active. Not shown: some 9% with an inconclusive outcome. The list comes from a sample in which actives are over-represented; it also holds similar structures and randomly drawn compounds. Where a call stands in place of a potency, no number is given. Values without a mark were called inactive. The call rests on the fitted dose curve; in most records, active means well fitted inhibition curve with a large enough effect; inconclusive means small, poorly fitted or top-dose-only effect; inactive means flat fitted curve, though single readings scatter.

target: Luciferin 4-monooxygenase (Photinus pyralis) (UniProt P08659); test: qHTS profiling assay for firefly luciferase inhibitor/activator using purifed enzyme and Km concentrations of substrates (counterscreen for miR-21 project); conditions: purified FLuc, luminescence inhibition; series mostly up to 57.5 µM; further: nearly all actives have a fitted effect of over 55% in size
Sequence (P08659 whole entry, looked up): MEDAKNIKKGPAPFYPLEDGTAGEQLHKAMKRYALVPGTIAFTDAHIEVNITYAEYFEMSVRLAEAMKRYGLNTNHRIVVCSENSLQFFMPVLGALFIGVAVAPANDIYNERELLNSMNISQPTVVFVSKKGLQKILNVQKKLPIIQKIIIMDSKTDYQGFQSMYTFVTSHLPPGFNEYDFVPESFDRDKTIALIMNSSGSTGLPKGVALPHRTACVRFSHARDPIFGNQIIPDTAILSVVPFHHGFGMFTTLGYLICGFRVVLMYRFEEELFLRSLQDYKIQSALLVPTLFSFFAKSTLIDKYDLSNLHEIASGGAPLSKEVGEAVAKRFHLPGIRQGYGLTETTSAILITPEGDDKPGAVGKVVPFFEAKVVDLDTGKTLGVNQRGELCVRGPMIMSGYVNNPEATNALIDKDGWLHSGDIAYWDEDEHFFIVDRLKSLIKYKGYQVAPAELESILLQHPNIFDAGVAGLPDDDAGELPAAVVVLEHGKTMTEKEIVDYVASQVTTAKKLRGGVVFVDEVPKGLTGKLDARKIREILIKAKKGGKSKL
In short: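 Purified P. pyralis luciferase, 10 nM final, with Km-level 10 uM D-luciferin and 10 uM ATP in 50 mM Tris acetate pH 7.5, 10 mM Mg acetate, 0.01% Tween-20, 0.05% BSA; 6-point qHTS titration about 60 µM downward; luminescence read.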
Potency means the concentration at half of the fitted maximal effect.

Question: `COC(=O)C1=C(c2ccc(F)cc2OCc2ccccc2)C[C@@H]2CC[C@H]1N2C(=O)NCc1ccc(OC)c(OC)c1` was tested. Which Potency did it give?
Answer: inactive

Question: `Cc1ccc(-n2c(/C=C/c3cccc(C(F)(F)F)c3)nc3ccccc3c2=O)cc1` was tested. Which Potency did it give?
Answer: inactive

Question: How did the Potency turn out when `COC(=O)C1=C(c2ccc(Cl)c(C(F)(F)F)c2)C[C@@H]2CC[C@H]1N2C(=O)NC1CC1` was run?
Answer: inactive

Question: `O=C(O)CCn1cc(C=C2C(=O)NC(=S)NC2=O)c(-c2cccc(Br)c2)n1` was tested. Which Potency did it give?
Answer: 21.3 µM (active)

Question: `Cc1ccc(Cn2nnnc2CN2CCC(n3nnc4ccccc43)CC2)cc1` was tested. Which Potency did it give?
Answer: inactive

Question: How did the Potency turn out when `c1ccc2sc(C3CCCNC3)nc2c1` (stereo not given) was run?
Answer: inactive

Question: For `CC(C)(C)c1ccc(OC(=O)N2CCCCC2)cc1`, which Potency is on record?
Answer: 10.7 µM (active)

Question: For `CCc1cccc2c(C#N)cn(CC(=O)N3CCOCC3)c12`, which Potency is on record?
Answer: inactive

Question: `O=C1C2(Cl)C3(Cl)C4(Cl)C(Cl)(Cl)C5(Cl)C3(Cl)C1(Cl)C5(Cl)C24Cl` (stereo not given) was tested. Which Potency did it give?
Answer: inactive

Question: `CCN(CC)P(=O)(Oc1cccc(C)c1)N(CC)CC` was tested. Which Potency did it give?
Answer: inactive

Question: For `CCOC(=O)C1=C(C)OC(N)=C(C(=O)OC)C12C(=O)Nc1ccc(Br)cc12` (stereo not given), which Potency is on record?
Answer: inactive

Question: `C=CCN(CC=C)C(=O)Nc1ccc(OCC)cc1` was tested. Which Potency did it give?
Answer: inactive

Question: With `COc1cccc(N2C(=O)NC(=O)/C(=C\c3cn(C)c4ccccc34)C2=O)c1` as the molecule, how does the Potency read?
Answer: inactive

Question: With `Cc1cc(/C=C2/C(=O)NC(=O)N(Cc3ccco3)C2=O)c(C)n1-c1ccc(C(=O)O)cc1` as the molecule, how does the Potency read?
Answer: inactive

Question: Which Potency does the source give for `CN(C)C(=O)Oc1ccc(OCc2cccc[n+]2C)cc1` here?
Answer: inactive

Question: Which Potency does the source give for `CCC12CCN(CCc3ccccc3)CC1Oc1c(O)cccc12` (stereo not given) here?
Answer: inactive

Question: Which Potency does the source give for `O=C1NC(=O)N(CCc2ccc(F)cc2)C(=O)/C1=C/C=C/c1ccccc1` here?
Answer: inactive

Question: Which Potency does the source give for `COc1cc(-n2c(=S)[nH]c3ccc(C)cc3c2=O)c(Cl)cc1Cl` here?
Answer: inactive

Question: For `c1csc(-c2nnc(COc3ccc4c(c3)OCO4)o2)c1`, which Potency is on record?
Answer: 19 µM (active)

Question: `COc1ccc(Br)cc1CNCCc1cccc(Cl)c1` was tested. Which Potency did it give?
Answer: inactive

Question: Which Potency does the source give for `CN1CCN(c2cc(N3CCNCC3)ccc2[N+](=O)[O-])CC1` here?
Answer: inactive

Question: For `COc1ccc(C(=O)C2CN(C)CC2C(=O)c2ccc(OC)cc2)cc1` (stereo not given), which Potency is on record?
Answer: inactive

Question: For `COC(=O)C1=C(c2cccc(OCc3ccccc3)c2)C[C@@H]2CC[C@H]1N2C(=O)NNCc1ccccc1`, which Potency is on record?
Answer: inactive

Question: For `O=C(O)COc1ccccc1/C=C1\C(=O)NC(=O)N(CCC2=CCCCC2)C1=O`, which Potency is on record?
Answer: inactive

Question: Which Potency does the source give for `O=C1NC(=O)N(Cc2ccco2)C(=O)/C1=C\c1ccc(-c2ccc(F)cc2)o1` here?
Answer: 10.7 µM (active)

Question: With `COC(=O)C1=C(c2ccc(Cl)c(C(F)(F)F)c2)C[C@@H]2CC[C@H]1N2C(=O)NC(C)C` as the molecule, how does the Potency read?
Answer: inactive

Question: How did the Potency turn out when `C=CCN1C(=O)NC(=O)/C(=C/c2ccc(OCC(=O)Nc3ccc(C)cc3)cc2)C1=O` was run?
Answer: 21.3 µM (active)

Question: With `c1cc2c(cc1CCNC1CCCCCC1)OCO2` as the molecule, how does the Potency read?
Answer: inactive

Question: For `COc1cccc(-c2nc3ccc(N4CCN(C)CC4)cc3[nH]2)c1`, which Potency is on record?
Answer: 0.269 µM (active)

Question: How did the activity change, negative = inhibition turn out when `CCOC(=O)c1c(-c2ccccc2)oc2ccc(OC(=O)N(C)C)cc12` was run?
Answer: 1.44% [at 2.3 µM]

Question: With `COC(=O)C1=C(c2ccc(F)cc2OCc2ccccc2)C[C@@H]2CC[C@H]1N2C(=O)NCc1ccc(Cl)cc1` as the molecule, how does the Potency read?
Answer: inactive

Question: For `Cc1nn(-c2ccccc2)c(C)c1NC(=O)COC(=O)Cc1ccccc1`, which Potency is on record?
Answer: inactive

Question: Which Potency does the source give for `COC(=O)C1=C(c2ccc(F)cc2F)C[C@@H]2CC[C@H]1N2C(=O)NC1CC1` here?
Answer: inactive

Question: Which Potency does the source give for `COC(=O)C1=C(c2ccc(F)cc2OCc2ccccc2)C[C@@H]2CC[C@H]1N2C(=O)NCc1ccc2[nH]ccc2c1` here?
Answer: inactive

Question: How did the Potency turn out when `Cc1cc(C(=O)OCC(=O)Nc2c(F)cccc2F)c(C)n1C1CC1` was run?
Answer: inactive
